According to PubChem BioAssay (NCI):
Where “and” joins values, the source holds several entries; their conditions need not be identical. Equal values may be shown once. About 79,000 compounds went through this panel and 15% of them were active in at least one assay; those are over-represented in the sample as a whole. Some compounds were tested as several samples or in several runs, with calls that do not always agree. Calls of active or inactive are those of the source. Rule as the data show it: active = growth inhibition above about 70%; inactive = the rest.

Columns and labels:
[1] = NCI Yeast Anticancer Drug Screen. Data for the rad50 strain (AID 155);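 also: 0% = growth of vehicle-only cultures of the same strain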; settings: S. cerevisiae rad50 strain growth inhibition, stronger effect = higher value
Procedure, shortened: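 Growth of the mutant yeast was measured after compound exposure and referenced to vehicle-treated cultures.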

[2] = NCI Yeast Anticancer Drug Screen. Data for the mec2-1 strain (AID 157); settings: S. cerevisiae mec2-1 strain, stronger effect = higher value
Procedure, shortened: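 Vehicle-treated cultures served as reference for growth inhibition of compound-exposed mec2-1 yeast.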

[3] = NCI Yeast Anticancer Drug Screen. Data for the sgs1 mgt1 strain (AID 161);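 also: 0% = growth of cultures given vehicle only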; settings: S. cerevisiae sgs1 mgt1 strain, stronger effect = higher value
Procedure, shortened: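 Read-out: growth inhibition vs vehicle controls. Cells: mutant yeast strain deficient in DNA damage repair.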

[4] = NCI Yeast Anticancer Drug Screen. Data for the cln2 rad14 strain (AID 165);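 also: 0% = growth equal to vehicle treated cultures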; settings: S. cerevisiae cln2 rad14 strain, stronger effect = higher value
Procedure, shortened: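 Each compound was tested on cln2 rad14 yeast. Inhibition of growth was calculated against vehicle-exposed controls.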

[5] = NCI Yeast Anticancer Drug Screen. Data for the bub3 strain (AID 167); settings: S. cerevisiae bub3 mutant strain, stronger effect = higher value
Procedure, shortened: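 Whole-cell yeast assay. The mutant strain was incubated with compounds, and growth inhibition was determined by comparison with vehicle-treated cells.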

[6] = NCI Yeast Anticancer Drug Screen. Data for the mlh1 rad18 strain (AID 175); settings: S. cerevisiae mlh1 rad18 strain growth inhibition, stronger effect = higher value
Procedure, shortened: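 Vehicle-treated cultures served as the reference for growth inhibition in a yeast strain carrying DNA damage repair alterations exposed to each compound.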

[7] = at 5.0 µM (retest, dose inferred, filed as 0.5)
[8] = at 50.0 µM (retest, dose inferred, filed as 5.0)

Row | SMILES | growth inhibition [1, 7] | growth inhibition [1, 8] | growth inhibition ([1]; at 50.0 µM) | growth inhibition [2, 7] | growth inhibition [2, 8] | growth inhibition ([2]; at 50.0 µM) | growth inhibition [3, 7] | growth inhibition [3, 8] | growth inhibition ([3]; at 50.0 µM) | growth inhibition [4, 7] | growth inhibition [4, 8] | growth inhibition ([4]; at 50.0 µM) | growth inhibition [5, 7] | growth inhibition [5, 8] | growth inhibition ([5]; at 50.0 µM) | growth inhibition [6, 7] | growth inhibition [6, 8] | growth inhibition ([6]; at 50.0 µM)
1 | O=C(O)/C(=C(/c1ccccc1)c1ccc(Cl)cc1)c1ccccc1 | 35% (inactive) | 98% (active) | 98.2% (active) and 89.3% (active) | 37% (inactive) | 100% (active) | 32.6% (inactive) and -26.5% (inactive) | 46% (inactive) | 100% (active) | 81.8% (active) and 89.8% (active) | 55% (inactive) | 99% (active) | 94.2% (active) and 91.3% (active) | 43% (inactive) | 99% (active) | 49.7% (inactive) and 90.3% (active) | 69% (inactive) | 98% (active) | 97.4% (active) and 89.5% (active)
2 | Cc1ccnc2c1c(=O)c1ccccc1n2C | 0% (inactive) | 86% (active) | 79.1% (active) | 4% (inactive) | 28% (inactive) | 60.2% (inactive) | -2% (inactive) | 35% (inactive) | 68.9% (inactive) | -6% (inactive) | -3% (inactive) | 46.2% (inactive) | -1% (inactive) | 12% (inactive) | 71.6% (active) | 3% (inactive) | 55% (inactive) | 74.3% (active)
3 | CN(C)CCC(=O)c1cccc([N+](=O)[O-])c1 | 10% (inactive) | 85% (active) | 39.3% (inactive) and 83.9% (active) | 13% (inactive) | 87% (active) | 4.1% (inactive) and 88.5% (active) | 12% (inactive) | 89% (active) | 11.4% (inactive) and 96% (active) | 7% (inactive) | 71% (active) | 31.4% (inactive) and 34.9% (inactive) | 2% (inactive) | 92% (active) | 14.5% (inactive) and 90.2% (active) | 11% (inactive) | 96% (active) | 33.4% (inactive) and 96.8% (active)
4 | O=Cc1cc(Br)ccc1O | 21% (inactive) and 9% (inactive) | 97% (active) and 85% (active) | 88.7% (active) and 95.2% (active) | 7% (inactive) and 4% (inactive) | 73% (active) and 77% (active) | 92.5% (active) and 98% (active) | 10% (inactive) and 4% (inactive) | 73% (active) and 68% (inactive) | 95.9% (active) and 96.3% (active) | 8% (inactive) and -3% (inactive) | 61% (inactive) and 30% (inactive) | 48.2% (inactive) and 69% (inactive) | 6% (inactive) and -4% (inactive) | 97% (active) and 88% (active) | 91.7% (active) and 97.5% (active) | 17% (inactive) and 11% (inactive) | 94% (active) and 93% (active) | 97% (active) and 99% (active)
5 | COc1cc(NCCCCCCC2CCCCN2)c2ncccc2c1 (centres undefined) | 0% (inactive) and 4% (inactive) | 81% (active) and 71% (active) | 50.5% (inactive) and 85.7% (active) | -1% (inactive) | 47% (inactive) and 23% (inactive) | 49.2% (inactive) and 45.4% (inactive) | -7% (inactive) and 0% (inactive) | 71% (active) and 81% (active) | 40.6% (inactive) and 88% (active) | 5% (inactive) and 3% (inactive) | 27% (inactive) and 61% (inactive) | 14.1% (inactive) and 11.3% (inactive) | 1% (inactive) and 4% (inactive) | 54% (inactive) and 37% (inactive) | 53.4% (inactive) and 71.5% (active) | 3% (inactive) and 2% (inactive) | 89% (active) and 78% (active) | 61% (inactive) and 94.5% (active)
6 | CCC(C)[P+](c1ccccc1)(c1ccccc1)c1ccccc1 (centres undefined) | 2% (inactive) | 36% (inactive) | 62.9% (inactive) and 33.3% (inactive) | 18% (inactive) | 60% (inactive) | 66% (inactive) and 29.6% (inactive) | -8% (inactive) | 23% (inactive) | 53.9% (inactive) and 19.9% (inactive) | -4% (inactive) | 25% (inactive) | 58.1% (inactive) and 36% (inactive) | -3% (inactive) | 30% (inactive) | 57.8% (inactive) and 36% (inactive) | 21% (inactive) | 54% (inactive) | 72.4% (active) and 53.9% (inactive)
7 | COC(=O)CSC(=S)N1CCOCC1 | 2% (inactive) | 6% (inactive) | -6.85% (inactive) | 9% (inactive) | 4% (inactive) | -5.75% (inactive) | 4% (inactive) | 22% (inactive) | -5.3% (inactive) | 7% (inactive) | -4% (inactive) | -38% (inactive) | -3% (inactive) | -5% (inactive) | -10.1% (inactive) | 4% (inactive) | 5% (inactive) | 24.2% (inactive)
8 | COc1ccc(-c2c(C#N)c(-c3ccc(C)cc3)n(NS(=O)(=O)c3ccccc3)c(=O)c2C#N)cc1 | 94% (active) | 97% (active) | 40.5% (inactive) | 42% (inactive) | 94% (active) | 49.8% (inactive) | 41% (inactive) | 75% (active) | 50.8% (inactive) | 49% (inactive) | 58% (inactive) | 66% (inactive) | 47% (inactive) | 56% (inactive) | 39.6% (inactive) | 91% (active) | 95% (active) | 43% (inactive)
9 | OC(C/C=C/c1ccccc1)(c1ccccc1)c1ccccc1 | 3% (inactive) | 39% (inactive) | 97% (active) and 97.5% (active) | -1% (inactive) | 48% (inactive) | 98.7% (active) | 7% (inactive) | 52% (inactive) | 98.1% (active) and 98.2% (active) | 7% (inactive) | 55% (inactive) | 96.9% (active) and 98.2% (active) | 29% (inactive) | 83% (active) | 96.8% (active) and 97.7% (active) | -2% (inactive) | 61% (inactive) | 97.4% (active) and 98.2% (active)
10 | O=c1c(Cl)c(Cl)cnn1-c1ccccc1 | 33% (inactive) | 58% (inactive) | 30.9% (inactive) and 6.8% (inactive) | 1% (inactive) | 22% (inactive) | 45% (inactive) and -8.9% (inactive) | -6% (inactive) | 14% (inactive) | 35.7% (inactive) and -2.25% (inactive) | 17% (inactive) | 19% (inactive) | 28.1% (inactive) and 13.8% (inactive) | 10% (inactive) | 21% (inactive) | 23.9% (inactive) and -9.2% (inactive) | 8% (inactive) | 26% (inactive) | 72.6% (active) and -13.8% (inactive)
11 | CCCCCCCCCCCCCCCCBr | -1% (inactive) | 0% (inactive) | 99.5% (active) | -2% (inactive) | 0% (inactive) | 99.7% (active) | -2% (inactive) | 8% (inactive) | 99.3% (active) | 4% (inactive) | 1% (inactive) | 98.8% (active) | -2% (inactive) | -3% (inactive) | 99.5% (active) | 6% (inactive) | -5% (inactive) | 99.2% (active)
12 | O=C(CON1C(=O)c2ccccc2C1=O)c1ccccc1 | -3% (inactive) | 19% (inactive) | 91.2% (active) | 8% (inactive) | 29% (inactive) | 52% (inactive) | 6% (inactive) | 21% (inactive) | 55.1% (inactive) | -5% (inactive) | -8% (inactive) | -3.15% (inactive) | -7% (inactive) | 32% (inactive) | 80.5% (active) | -16% (inactive) | 18% (inactive) | 76.2% (active)
13 | CN(C)c1ccc(/C=C/c2sc3ccccc3[n+]2C)cc1 | -39% (inactive) and 14% (inactive) | 99% (active) and 98% (active) | 99.2% (active) | -16% (inactive) and 49% (inactive) | 99% (active) | 99.2% (active) and 99.4% (active) | -2% (inactive) and 16% (inactive) | 72% (active) and 99% (active) | 99.5% (active) and 99.4% (active) | -2% (inactive) and 13% (inactive) | 99% (active) and 98% (active) | 98.8% (active) and 99.3% (active) | 12% (inactive) and -4% (inactive) | 99% (active) | 99.4% (active) and 99.3% (active) | 7% (inactive) and 22% (inactive) | 99% (active) | 99.3% (active) and 99.2% (active)
